Measured values: PubChem BioAssay (NCI)
This is part of a sample that, as a whole, favours compounds with a hit. Of some 83,000 tested, about 20% had one in any assay.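 Testing used 96-well plates and a 48-hour single-concentration exposure. Example: -40 means 40% of the starting cells died.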 Active and inactive are the calls of the source. Rule for the calls: active = growth percent below 10; inactive = the rest.

Key:
Test in all cases: NCI-60 one-dose screen, 48 h (100 = growth as untreated, 0 = no growth, -100 = all killed)
[1] = tested on: HCT-15 colon; settings: 10 µM unless noted
[2] = tested on: HT29 colon; settings: 10 µM unless noted
[3] = tested on: SNB-75 CNS; settings: 10 µM unless noted
[4] = tested on: SNB-19 CNS; settings: 10 µM unless noted
[5] = tested on: U251 CNS; settings: 10 µM unless noted
[6] = tested on: PC-3 prostate; settings: 10 µM unless noted
[7] = tested on: SK-MEL-5 melanoma; settings: 10 µM unless noted
[8] = tested on: UACC-62 melanoma; settings: 10 µM unless noted
[9] = tested on: LOX IMVI melanoma; settings: 10 µM unless noted
[10] = tested on: SK-MEL-28 melanoma; settings: 10 µM unless noted
[11] = tested on: SK-MEL-2 melanoma; settings: 10 µM unless noted
[12] = tested on: SN12C renal; settings: 10 µM unless noted
[13] = tested on: UO-31 renal; settings: 10 µM unless noted
[14] = tested on: TK-10 renal; settings: 10 µM unless noted
[15] = tested on: ACHN renal; settings: 10 µM unless noted
[16] = tested on: A498 renal; settings: 10 µM
[17] = tested on: HL-60(TB) leukemia; settings: 10 µM unless noted
[18] = tested on: CCRF-CEM leukemia; settings: 10 µM unless noted
[19] = tested on: EKVX NSCLC; settings: 10 µM unless noted
[20] = tested on: CAKI-1 renal; settings: 10 µM unless noted

Measured: growth

CCOP(=O)(NC[C@H]1O[C@](O)(CO)[C@@H](O)[C@@H]1O)OCC
inactive: [1] 100% | [2] 96.2% | [3] 80.2% | [4] 97% | [5] 101% | [6] 85.9% | [7] 96.5% | [8] 99.8% | [9] 92.8% | [10] 116% | [11] 98.4% | [12] 100% | [13] 69.9% | [14] 97.2% | [15] 103% | [16] 99.9% | [17] 101% | [18] 101%

CCCCCCCC[n+]1ccc2ccccc2c1
inactive: [1] 99.7% | [2] 42.4% | [3] 69.4% | [4] 53.8% | [5] 66% | [6] 35% | [8] 25.5% | [9] 63.6% | [10] 61.2% | [11] 24.5% | [12] 48.3% | [13] 71% | [14] 62.9% | [15] 94.8% | [16] 93.1% | [18] 43.3%
active: [7] -19.4%

O=C1C2CCC1C(N1CCCC1)CC2 (stereo unspecified)
inactive: [1] 98.6% | [2] 102% | [3] 79.8% | [4] 102% | [5] 100% | [6] 93.1% | [7] 99.9% | [8] 96.6% | [9] 97.8% | [10] 102% | [11] 103% | [12] 100% | [13] 87.5% | [14] 97.8% | [15] 102% | [16] 92.2% | [17] 97.2% | [18] 94.3%

C[C@]12CC[C@H]3[C@@H](CC4SC(N)=NC45C/C(=N/NC(N)=O)CC[C@]35C)[C@@H]1CCC2=O (stereo partly specified)
inactive: [2] 13.2% | [3] 99% | [6] 57.3% | [7] 20.6% | [8] 38.9% | [10] 13% | [12] 18.1% | [13] 85.8% | [14] 49.2% | [15] 32.4% | [20] 63% | [16] 91.6% | [17] 42.8%
active: [1] -47.8% | [4] -9.98% | [5] -69.9% | [9] -67.6% | [19] -4.54% | [18] -5.86%

[Cl][Hg][c]1cc(Br)cc(Br)c1
inactive: [1] 38.2% | [2] 46.4% | [3] 21.6% | [4] 17% | [6] 50.3% | [7] 22.1% | [8] 47% | [10] 59.5% | [11] 41.3% | [13] 102% | [14] 121% | [16] 75.4%
active: [5] -55.9% | [9] 9.91% | [17] -27% | [18] 1.44%

Cn1cc(C2=C(c3cn(C4CCN(Cc5ccccn5)CC4)c4ccccc34)C(=O)NC2=O)c2ccccc21
inactive: [1] 85.9% | [2] 14.3% | [3] 57.8% | [4] 101% | [5] 88.4% | [6] 92.2% | [7] 69.2% | [8] 13.7% | [9] 48.5% | [10] 18.7% | [19] 83.4% | [12] 81.1% | [13] 48.4% | [14] 56.3% | [15] 63.8% | [16] 88.1% | [17] 39.8% | [18] 112%

C[C@]12CCc3sc(-c4cccc(F)c4)nc3C1=CC[C@@H]1[C@@H]2CC[C@]2(C)C(=O)CC[C@@H]12
inactive: [3] 44.6% | [4] 60% | [5] 18.8% | [6] 35% | [7] 61.5% | [8] 34.9% | [10] 48% | [11] 32.1% | [12] 42.9% | [14] 24% | [15] 11.9% | [17] 34.2% | [18] 15.8%
active: [1] -38.2% | [2] 5.21% | [9] 1.34% | [13] 1.08%

COC(=O)[C@@H](C)C[C@H](Cc1ccccc1)NC(=O)c1nc([C@@H](C[C@H](C(C)C)N(C)C(=O)[C@@H](NC(=O)[C@H]2CCCN2C)C(C)C)OC(C)=O)sc1C
active: [2] 2.1% | [5] 5.39% | [7] -20.7% | [16] -2.29% | [17] -33.5%
inactive: [1] 13.4% | [3] 51.2% | [4] 42% | [6] 17.2% | [8] 46.6% | [9] 25.6% | [10] 65.6% | [11] 36.6% | [12] 31% | [13] 43.9% | [14] 13.6% | [15] 19.6% | [18] 10.3%

O=[N+]([O-])c1c(Br)sc(Br)c1[N+](=O)[O-]
inactive: [3] 63.1% | [4] 76% | [6] 67.5% | [7] 51.4% | [10] 57.3% | [12] 30% | [16] 111%
active: [1] -13.9% | [2] -58% | [5] -31% | [8] -1.09% | [9] -65.3% | [11] -20.9% | [13] -65.7% | [14] -78.3% | [17] -11.2% | [18] -18.9%

COc1ccc(/C=C\c2cc(OC)c(OC)c(OC)c2)c(NS(=O)(=O)c2ccc(F)cc2)c1O
active: [1] 6.21% | [7] -28.4% | [11] -6.87%
inactive: [2] 12.5% | [3] 34.9% | [4] 37.4% | [5] 19.1% | [6] 31.3% | [8] 40.1% | [9] 19.3% | [10] 63.2% | [12] 28.1% | [13] 48% | [14] 59.3% | [15] 24.4% | [20] 20.8% | [17] 10.1% | [18] 17.4%

CCC1CN1CCCCN1CC1CC (stereo unspecified)
inactive: [1] 88.5% | [2] 98.2% | [3] 81.7% | [4] 99.3% | [5] 99% | [6] 98.5% | [7] 99.5% | [8] 97.2% | [9] 97.7% | [10] 90% | [11] 118% | [12] 95.2% | [13] 92.6% | [14] 104% | [20] 99.6% | [16] 115% | [17] 123%

C[C@@H]1C[C@@]2(C)[C@@H](CC[C@@H]3[C@@H]2CC[C@]2(C)C(=O)CC[C@@H]32)CC1=O
inactive: [1] 103% | [2] 91.8% | [3] 86.2% | [4] 96.7% | [5] 101% | [6] 97.3% | [7] 114% | [8] 99.4% | [9] 98.5% | [10] 76.7% | [19] 86.5% | [13] 96.3% | [14] 94% | [15] 103% | [16] 71.9% | [17] 74.6% | [18] 83.7%
active: [20] -30.7%

CO[C@H](C(=O)O)[C@@H]1Cc2cc3cc(OC4CC(OC5CC(O)C(O)C(C)O5)C(O)C(C)O4)c(C)c(O)c3c(O)c2C(=O)[C@H]1OC1CC(OC2CC(OC3CC(C)(O)C(O)C(C)O3)C(O)C(C)O2)C(O)C(C)O1 (stereo partly specified)
inactive: [1] 38.7% | [4] 10.8% | [5] 10.1% | [6] 19.7% | [19] 31.3% | [12] 15.3% | [14] 24.2% | [20] 25.7% | [17] 41.3% | [18] 23.8%
active: [2] 7.12% | [3] -55.1% | [7] -17.2% | [8] -68.1% | [9] -6.05% | [10] -5.84% | [13] 8.85% | [15] 2.89% | [16] -55.7%

COC(=O)[C@@H](C)C[C@H](Cc1ccccc1)NC(=O)c1nc([C@@H](C[C@H](C(C)C)N(C)C(=O)[C@@H](NC(=O)[C@H]2C[C@H](O)CCN2C)C(C)C)OC(C)=O)sc1C(C)C
inactive: [4] 16.5% | [6] 21.5% | [8] 31.3% | [10] 44.8% | [11] 12.4% | [13] 12.5% | [14] 27.5% | [15] 10.8% | [20] 23.8%
active: [1] 2.8% | [2] -15.3% | [3] -9.05% | [5] 7.85% | [7] -24% | [9] 8.19% | [12] 7.67% | [17] -42.3% | [18] 4.78%

NC(=O)c1c(Br)n(C2OC(CO)C(O)C2O)c2ncnc(N)c12 (stereo unspecified)
inactive: [2] 16.3% | [3] 37.5% | [4] 53.9% | [5] 33.4% | [7] 50.7% | [12] 13.4% | [14] 30.4% | [15] 12.1%
active: [1] 3.75% | [6] -10.5% | [8] 8.21% | [9] 1.47% | [10] -4.78% | [19] -2.28% | [13] 1.86% | [16] -29.9% | [17] -37.2% | [18] -34.4%

CC(C)[C@]12O[C@H]1[C@@H]1O[C@]13[C@]1(O[C@H]1C[C@H]1c4c(C(=O)c5ccccc5)oc(OC(=O)c5ccccc5)c4CC[C@@]13C)[C@@H]2O
inactive: [4] 13.8% | [5] 12.1% | [12] 23.7% | [14] 44% | [15] 10.6%
active: [1] 5.32% | [2] 8.55% | [3] -30.5% | [6] -0.741% | [7] -51.9% | [8] -28.7% | [9] 9.13% | [10] -69.5% | [19] -17.2% | [13] 7.34% | [16] -49.4% | [17] -46% | [18] -32.5%

CC1=C(CCCOC(=O)CN)C2=C(C)C3(CC3)[C@@](C)(O)C(=O)C2=C1
inactive: [1] 77.6% | [2] 69.9% | [3] 97% | [4] 91.2% | [5] 82.3% | [6] 69.4% | [7] 92.2% | [8] 90.8% | [9] 88.6% | [10] 115% | [11] 102% | [13] 73.3% | [14] 102% | [15] 97.4% | [16] 94.7% | [17] 75.2% | [18] 81.1%
